Measurements as given in PubChem BioAssay (NCATS).
“And” between values parts separate entries of the source, which are not always exact repeats. Equal values may be shown once. Records with an inconclusive call do not appear. The source made the active and inactive calls. Unless noted, calls follow the shape of the dose curve; as a rule, active = well fitted curve in the direction sought with a large enough effect; inconclusive = small, poorly fitted or top-dose-only effect, or another doubt; inactive = no such curve, though single readings can be large; an effect the other way counts as inactive or inconclusive.

Assays:
[1] = AP1 Signaling Pathway (AID 357; active = well fitted curve in either direction with a large enough effect, not every such curve was filed as active;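 also: ME-180 reporter cells stimulated with EGF at its EC50 level; % is scaled to controls: 0 for no effect and ±100 for the full control effect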); details: ME-180 AP-1-bla reporter, EGF-induced, beta-lactamase ratio, 5 h
In short: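 A ratiometric CCF4 readout (405 nm excitation; 460 and 530 nm emission) quantified AP-1-driven beta-lactamase in ME-180 cells after 5 h with compound and EC50 EGF; AC50 values were derived for activators and inhibitors.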

[2] = NFAT Signaling Pathway (AID 444; active = well fitted curve in either direction with a large enough effect, not every such curve was filed as active;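 also: carbachol stimulus at about its EC50 of 1 µM final; % is scaled to controls: 0 for no effect and ±100 for the full control effect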); details: Jurkat NFAT-bla M1, carbachol, beta-lactamase ratio, 5 h; at 38 µM (top of the series)
In short: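 Jurkat cells with NFAT-driven β-lactamase reporter and co-expressed M1 receptor, stimulated with carbachol (final 1 uM, ~EC50), compound titration, 5 h at 37 °C. CCF4 loaded 1 h at RT; 460/530 nm ratio gave %activity and AC50.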

[3] = Stat Signaling Pathway (AID 446; active = well fitted curve in either direction with a large enough effect, not every such curve was filed as active;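 also: ME-180 cervical cancer cells given 40 pM IL-6 alongside compound; SIE-controlled beta-lactamase reporter measured as 460/530 nm FRET emission ratio; % is scaled to controls: 0 for no effect and ±100 for the full control effect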); details: ME-180 (cervical carcinoma) SIE beta-lactamase reporter, IL-6 stimulated, 5 h
In short: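 Compound effects on IL-6-induced STAT reporter activity were measured in ME-180 cells. After overnight culture, cells were co-treated with 40 pM IL-6 for 5 hrs before beta-lactamase substrate loading at room temperature.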

[4] = target: Glucocorticoid receptor (Homo sapiens) (UniProt P04150); assay: GR-GFP Redistribution (AID 450;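 active = compounds whose dose series gives a full or clear partial fitted curve of increased nuclear translocation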; also: potency is read from the fitted curve at half-maximal effect); details: U2OS GR-GFP nuclear translocation, laser cytometry, 2 h
Sequence of Glucocorticoid receptor (Homo sapiens) (P04150 whole entry, looked up, the tested form may be a part): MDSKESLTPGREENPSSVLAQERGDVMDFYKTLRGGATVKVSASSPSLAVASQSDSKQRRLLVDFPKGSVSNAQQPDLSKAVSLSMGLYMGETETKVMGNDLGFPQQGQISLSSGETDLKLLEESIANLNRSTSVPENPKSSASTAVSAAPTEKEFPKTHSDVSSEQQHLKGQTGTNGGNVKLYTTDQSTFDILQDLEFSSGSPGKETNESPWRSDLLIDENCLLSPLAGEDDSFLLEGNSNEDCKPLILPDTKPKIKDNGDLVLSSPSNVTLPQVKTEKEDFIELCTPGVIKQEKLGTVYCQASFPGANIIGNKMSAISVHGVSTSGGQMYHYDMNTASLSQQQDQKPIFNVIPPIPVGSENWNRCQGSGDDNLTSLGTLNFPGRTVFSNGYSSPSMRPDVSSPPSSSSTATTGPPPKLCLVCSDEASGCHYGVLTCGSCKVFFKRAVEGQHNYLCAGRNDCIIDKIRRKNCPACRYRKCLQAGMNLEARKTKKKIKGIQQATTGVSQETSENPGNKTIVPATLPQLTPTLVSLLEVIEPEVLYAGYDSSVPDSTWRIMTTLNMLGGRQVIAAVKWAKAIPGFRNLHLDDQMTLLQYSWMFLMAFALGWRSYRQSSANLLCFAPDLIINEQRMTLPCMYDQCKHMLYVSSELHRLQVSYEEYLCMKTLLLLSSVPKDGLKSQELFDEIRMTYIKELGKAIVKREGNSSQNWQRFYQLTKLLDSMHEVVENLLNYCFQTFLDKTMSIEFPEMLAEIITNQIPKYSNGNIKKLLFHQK

[5] = target: Glucocorticoid receptor (Homo sapiens) (UniProt P04150); assay: GR-EFC Redistribution (AID 451; calls by dose curve; also: potency is read from the fitted curve at half-maximal effect); details: CHO-K1 GR-EFC translocation, beta-gal luminescence, 2 h
In short: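 CHO-K1 cells expressing nuclear EA and GR-ED fragments of b-gal; compounds titrated up to 46 uM final, 2 h at 37 C. GR nuclear translocation read as complemented b-gal luminescence after 1 h RT detection.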

[6] = target: Mitogen-activated protein kinase 10 (Mus musculus) (UniProt Q61831); assay: JNK3 AlphaScreen Assay (AID 530; active = well fitted curve in either direction with a large enough effect, not every such curve was filed as active;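 also: kinase came from lysate of stimulated human HepG2 cells; signal reports phosphorylation of biotinylated GST-cJun 1-79 at Ser73 with 10 µM ATP; % is scaled to controls: 0 for no effect and ±100 for the full control effect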); details: JNK3 lysate, c-Jun phosphorylation; series mostly up to 57.1 µM
In short: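 Activity was read by AlphaScreen after JNK3-containing HepG2 lysate (cytokine pre-activated) phosphorylated biotinylated GST-cJun with 10 uM ATP at room temperature. Phospho-Ser73 cJun antibody with Protein-A acceptor beads provided detection.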

[7] = target: 3',5'-cyclic-AMP phosphodiesterase 4B (Homo sapiens) (UniProt Q07343); assay: qHTS Assay for Inhibitors of PDE-IV (AID 607; active = well fitted activation curve with a large enough effect in the main read-out, with a control signal flat, not every such curve was filed as active; also: % of control where 0% means no effect); details: HEK293 ACTOne CNG channel cells, membrane potential fluorescence; series mostly up to 22.9 µM
Sequence of 3',5'-cyclic-AMP phosphodiesterase 4B (Homo sapiens) (Q07343 whole entry, looked up): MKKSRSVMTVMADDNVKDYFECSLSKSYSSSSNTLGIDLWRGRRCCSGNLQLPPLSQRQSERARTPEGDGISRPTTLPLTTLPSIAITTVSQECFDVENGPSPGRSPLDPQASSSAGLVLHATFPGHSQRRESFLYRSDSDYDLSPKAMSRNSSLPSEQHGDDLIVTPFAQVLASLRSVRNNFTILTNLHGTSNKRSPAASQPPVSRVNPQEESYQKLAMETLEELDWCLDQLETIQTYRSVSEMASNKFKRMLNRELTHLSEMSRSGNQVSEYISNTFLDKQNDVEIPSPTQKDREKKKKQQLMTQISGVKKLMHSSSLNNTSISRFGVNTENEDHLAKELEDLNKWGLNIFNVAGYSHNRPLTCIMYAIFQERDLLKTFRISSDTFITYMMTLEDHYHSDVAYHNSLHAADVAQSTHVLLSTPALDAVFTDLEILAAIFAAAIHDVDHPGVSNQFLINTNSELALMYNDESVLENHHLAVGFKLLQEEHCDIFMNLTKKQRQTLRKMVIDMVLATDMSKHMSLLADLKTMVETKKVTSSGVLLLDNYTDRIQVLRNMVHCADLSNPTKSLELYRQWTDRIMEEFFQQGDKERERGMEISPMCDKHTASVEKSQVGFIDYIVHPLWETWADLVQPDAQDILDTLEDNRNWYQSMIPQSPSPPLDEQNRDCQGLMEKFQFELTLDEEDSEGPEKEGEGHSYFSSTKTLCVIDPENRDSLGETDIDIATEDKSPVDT
In short: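 ACTOne HEK293 cells carry a modified cAMP-gated CNG channel and express endogenous PDE4; plated 1000 cells/well, compounds up to 22.9 uM final. Membrane-potential dye fluorescence (ex 535/em 590) was read; parental cells received 10 uM forskolin + 100 uM RO 20-1724.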

[8] = target: Guanine nucleotide-binding protein G(i) subunit alpha-1 (Homo sapiens) (UniProt P63096); assay: qHTS Assay for Inhibitors of RGS12 GoLoco Motif Activity (Green Fluorophore) (AID 879); details: Galphai1/FITC-RGS12 GoLoco peptide, fluorescence polarization; series mostly up to 57.1 µM;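 also: 0% = labeled peptide with Gαi1 and full inhibition = labeled peptide alone without protein; negative values mean loss of peptide binding seen as reduced polarization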
Sequence of Guanine nucleotide-binding protein G(i) subunit alpha-1 (Homo sapiens) (P63096 whole entry, looked up): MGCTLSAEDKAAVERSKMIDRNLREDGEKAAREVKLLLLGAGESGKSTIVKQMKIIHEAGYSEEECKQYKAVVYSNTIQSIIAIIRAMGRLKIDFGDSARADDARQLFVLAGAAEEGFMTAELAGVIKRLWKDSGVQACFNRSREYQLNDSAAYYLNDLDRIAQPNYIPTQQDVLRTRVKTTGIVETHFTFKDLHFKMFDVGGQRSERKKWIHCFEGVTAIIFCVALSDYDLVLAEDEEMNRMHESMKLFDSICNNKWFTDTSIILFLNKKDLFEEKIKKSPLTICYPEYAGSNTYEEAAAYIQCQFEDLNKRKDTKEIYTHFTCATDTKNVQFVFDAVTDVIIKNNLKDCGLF
In short: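 A drop in FITC polarization marked displacement of the FITC-tagged RGS12 GoLoco peptide (10 nM) from Gαi1 (50 nM). Compounds were incubated 10 min at room temperature in Tris pH 7.5 buffer containing 150 mM NaCl, 0.1 mM GDP and 0.05% NP40; unlabeled peptide titration served as control.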

[9] = target: Pyruvate kinase (Leishmania mexicana) (UniProt Q27686); assay: qHTS Validation Assay for Inhibitors of Leishmania Mexicana Pyruvate Kinase (AID 945);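 also: 0% = DMSO only neutral control wells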; details: purified L. mexicana pyruvate kinase, enzyme activity, E451W mutant enzyme; series mostly up to 57.5 µM
Sequence of Pyruvate kinase (Leishmania mexicana) (Q27686 2-499 E452W): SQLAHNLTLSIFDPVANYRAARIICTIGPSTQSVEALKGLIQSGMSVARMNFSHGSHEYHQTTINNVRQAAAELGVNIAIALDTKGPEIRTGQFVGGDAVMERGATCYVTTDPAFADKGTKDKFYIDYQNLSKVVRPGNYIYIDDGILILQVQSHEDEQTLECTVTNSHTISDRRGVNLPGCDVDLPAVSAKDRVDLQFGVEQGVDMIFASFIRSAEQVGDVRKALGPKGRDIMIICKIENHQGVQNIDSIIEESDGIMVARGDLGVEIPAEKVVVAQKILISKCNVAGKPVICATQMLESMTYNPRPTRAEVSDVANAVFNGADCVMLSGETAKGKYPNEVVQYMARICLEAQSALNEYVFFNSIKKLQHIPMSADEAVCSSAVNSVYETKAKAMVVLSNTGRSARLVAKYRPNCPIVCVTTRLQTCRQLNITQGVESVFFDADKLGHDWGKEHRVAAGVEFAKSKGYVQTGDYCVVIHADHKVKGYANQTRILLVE
In short: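 The enzyme is a highly purified E451W mutant of LmPYK used at 0.2 nM. It converts 0.5 mM PEP and 0.1 mM ADP over 1 h at room temperature; product ATP is quantified by luciferase luminescence relative to DMSO controls.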

[10] = target: Alpha-galactosidase A (Homo sapiens) (UniProt P06280); assay: Counterscreen for Glucocerebrosidase Inhibitors: qHTS Assay for Human alpha-Galactosidase at pH 4.5 (AID 992); details: purified enzyme, fluorogenic substrate; series mostly up to 76.9 µM; also: 0% is about no effect
Sequence of Alpha-galactosidase A (Homo sapiens) (P06280 whole entry, looked up): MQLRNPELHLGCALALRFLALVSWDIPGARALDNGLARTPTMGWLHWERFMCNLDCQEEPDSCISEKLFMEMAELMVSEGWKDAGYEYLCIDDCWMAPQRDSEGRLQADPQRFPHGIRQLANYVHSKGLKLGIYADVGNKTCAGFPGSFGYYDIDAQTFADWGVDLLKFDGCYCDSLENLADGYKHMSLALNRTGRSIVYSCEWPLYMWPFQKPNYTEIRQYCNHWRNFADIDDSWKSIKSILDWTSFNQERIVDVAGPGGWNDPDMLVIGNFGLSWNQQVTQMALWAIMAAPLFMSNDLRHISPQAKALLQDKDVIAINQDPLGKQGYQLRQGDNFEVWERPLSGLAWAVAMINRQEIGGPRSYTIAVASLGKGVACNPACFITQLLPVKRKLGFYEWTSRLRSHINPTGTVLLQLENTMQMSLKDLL
In short: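 Citrate buffer pH 4.5, Tween-20 0.005%. Enzyme 2 nM, substrate 80 uM, 20 min RT. Stop pH 10. Fluorescence Ex 365/Em 440. AC50 by Hill fit.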

[11] = target: alpha-glucosidase (Oryza sativa, rice) (UniProt Q653V4); assay: Counterscreen for Glucocerebrosidase Inhibitors: qHTS Assay for Rice alpha-Glucosidase at pH 5.0 (AID 997); details: rice alpha-glucosidase enzyme activity; series mostly up to 76.9 µM;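 also: 0% = full activity with enzyme and -100% = basal without enzyme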
In short: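 Endpoint fluorogenic assay at pH 5.0: compounds (0.7 nM to 77 uM) titrated against 4 nM rice enzyme and 400 uM 4-MU-alpha-glucoside for 20 min at room temperature; NaOH/glycine stop, read ex 365/em 440 nm, Hill-fitted AC50.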

[12] = qHTS Assay for Lipid Storage Modulators (AID 1519; calls by dose curve); details: Drosophila S3 cells, BODIPY lipid droplet/cell ratio, laser cytometry, cells loaded with oleic acid
In short: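 Cells seeded at 5,000 per well were treated with compounds over a concentration series and loaded with oleic acid (400 uM, as added). Lipid droplet fluorescence (488 nm excitation, 500-530 nm channel) was read by laser-scanning cytometry and normalized to 20 uM Triacsin C.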

[13] = target: DNA dC->dU-editing enzyme APOBEC-3G (Homo sapiens) (UniProt Q9HC16); assay: qHTS for inhibitors of Vif-A3G interactions: Validation (AID 588379); details: Vif-A3G protein interaction assay; series mostly up to 46.1 µM; also: 0% is about no effect
Sequence of DNA dC->dU-editing enzyme APOBEC-3G (Homo sapiens) (Q9HC16 whole entry, looked up): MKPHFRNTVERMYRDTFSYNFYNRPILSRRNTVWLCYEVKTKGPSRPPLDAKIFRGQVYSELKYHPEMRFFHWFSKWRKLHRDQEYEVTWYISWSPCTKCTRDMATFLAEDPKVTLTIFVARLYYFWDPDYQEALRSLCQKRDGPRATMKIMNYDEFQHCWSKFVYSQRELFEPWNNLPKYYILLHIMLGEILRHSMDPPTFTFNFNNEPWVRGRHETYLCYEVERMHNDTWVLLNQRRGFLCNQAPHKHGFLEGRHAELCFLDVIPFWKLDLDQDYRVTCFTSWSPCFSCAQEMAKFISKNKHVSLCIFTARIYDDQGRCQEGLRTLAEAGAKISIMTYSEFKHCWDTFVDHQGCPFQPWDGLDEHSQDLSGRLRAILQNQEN
In short: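 Yellow fluorescence (Ex 488, Em 500-530) of Vif-coexpressing HeLa A3G-eYFP cells, scanned by Acumen cytometer, reports blocked A3G degradation. Cells plated at 700/well overnight at 37 deg C before compound addition, then a further overnight compound incubation at 37 deg C.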

[14] = tested on: Zika virus NS2B-NS3 protease; assay: Primary screen GU AMC qHTS for Zika virus inhibitors (AID 1347154); details: Zika NS2B-NS3 unlinked protease, AMC fluorogenic substrate; series mostly up to 54.1 µM;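 also: 0% = no-inhibitor control and -100% = no-enzyme control; nearly all actives have a fitted effect of over 70% in size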
In short: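 Unlinked Zika NS2B hydrophilic domain–NS3 protease complex at 25 nM in 10 mM Tris-HCl pH 8.0, 0.01% Tween 20, with an AMC peptide substrate. Fluorescence change (340/450 nm) over 15 min at room temperature, normalized to controls, fitted to 4-parameter Hill.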

[15] = Primary qHTS for small molecule stabilizers of the endoplasmic reticulum resident proteome: Secreted ER Calcium Modulated Protein (SERCaMP) assay (AID 1508630); details: SH-SY5Y GLuc-SERCaMP (Gaussia luciferase released on ER calcium loss) secretion, thapsigargin, luminescence; series mostly up to 38.4 µM; also: % is scaled to controls: 0 for no effect and ±100 for the full control effect
In short: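 The SH-SY5Y reporter protocol was run at 3 concentrations up to 38.3 uM (primary) or 11 concentrations (follow-up): 16 h compound, 100 nM thapsigargin for 4 h, then extracellular luciferase luminescence.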

[16] = target: Cytochrome P450 1A2 (Homo sapiens) (UniProt P05177); assay: p450-cyp1a2 (AID 410; calls by dose curve; also: potency is read from the fitted curve at half-maximal effect;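 as to activity change, negative = inhibition: -100% = full effect of reference inhibitor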); details: recombinant CYP1A2, luciferin-ME demethylation, luminescence; series mostly up to 57 µM
Sequence of Cytochrome P450 1A2 (Homo sapiens) (P05177 whole entry, looked up): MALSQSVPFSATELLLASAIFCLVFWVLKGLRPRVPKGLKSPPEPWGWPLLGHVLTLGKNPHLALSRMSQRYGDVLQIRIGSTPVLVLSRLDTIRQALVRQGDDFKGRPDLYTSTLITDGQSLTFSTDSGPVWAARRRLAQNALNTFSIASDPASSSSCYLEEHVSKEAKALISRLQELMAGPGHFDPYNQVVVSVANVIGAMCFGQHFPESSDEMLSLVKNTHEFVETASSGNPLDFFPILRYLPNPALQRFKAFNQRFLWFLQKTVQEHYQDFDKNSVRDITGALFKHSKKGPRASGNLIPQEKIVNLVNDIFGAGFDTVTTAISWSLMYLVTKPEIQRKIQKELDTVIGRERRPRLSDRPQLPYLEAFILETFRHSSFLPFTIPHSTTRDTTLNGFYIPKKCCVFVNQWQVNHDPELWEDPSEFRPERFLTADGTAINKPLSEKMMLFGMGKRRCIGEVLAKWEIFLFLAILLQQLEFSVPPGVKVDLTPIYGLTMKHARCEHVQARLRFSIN
In short: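 Luminescent demethylation readout: Luciferin-ME (100uM, equal to Km) turned over by 20nM CYP1A2 for 60 min at room temperature after NADPH regeneration addition, following 10 min compound preincubation. Normalization used 57 uM furafylline as full inhibition.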

[17] = target: Ubiquitin carboxyl-terminal hydrolase 1 (Homo sapiens) (UniProt O94782); assay: Inhibitors of USP1/UAF1: Pilot qHTS (AID 504865); details: purified USP1/UAF1, Ub-rhodamine cleavage fluorescence; series mostly up to 114 µM;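 also: rhodamine fluorescence freed from ubiquitin-rhodamine substrate followed over time; top concentration of the series differs between compounds; % is scaled to controls: 0 for no effect and ±100 for the full control effect; nearly all actives have a fitted effect of over 35% in size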
Sequence of Ubiquitin carboxyl-terminal hydrolase 1 (Homo sapiens) (O94782 whole entry, looked up): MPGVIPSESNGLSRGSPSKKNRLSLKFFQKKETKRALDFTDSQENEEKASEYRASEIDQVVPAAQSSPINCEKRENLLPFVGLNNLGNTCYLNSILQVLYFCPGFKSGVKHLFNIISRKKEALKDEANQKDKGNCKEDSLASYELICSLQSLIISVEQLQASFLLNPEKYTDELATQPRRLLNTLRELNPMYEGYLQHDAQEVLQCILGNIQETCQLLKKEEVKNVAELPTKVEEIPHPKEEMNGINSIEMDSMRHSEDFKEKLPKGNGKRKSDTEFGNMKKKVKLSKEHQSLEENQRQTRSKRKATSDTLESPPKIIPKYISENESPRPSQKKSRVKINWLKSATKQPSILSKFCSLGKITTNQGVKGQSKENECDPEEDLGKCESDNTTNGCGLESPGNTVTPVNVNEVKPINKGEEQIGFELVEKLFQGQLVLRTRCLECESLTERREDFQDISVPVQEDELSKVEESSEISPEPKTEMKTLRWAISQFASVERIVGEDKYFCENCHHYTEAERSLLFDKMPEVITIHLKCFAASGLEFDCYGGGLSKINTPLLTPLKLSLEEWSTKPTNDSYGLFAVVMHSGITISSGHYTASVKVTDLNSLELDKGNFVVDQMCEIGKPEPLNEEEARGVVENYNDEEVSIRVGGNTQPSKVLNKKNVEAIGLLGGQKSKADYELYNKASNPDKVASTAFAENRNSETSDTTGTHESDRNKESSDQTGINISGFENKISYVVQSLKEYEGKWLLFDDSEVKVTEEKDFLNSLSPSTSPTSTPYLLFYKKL
In short: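 USP1/UAF1 complex at 1 nM preincubated 15 min at room temperature with compound, then Ub-Rho substrate added at 150 nM final. Fluorescence (480/540 nm) read kinetically in 50 mM HEPES pH 7.8, 0.5 mM EDTA, 1 mM TCEP, 0.1 mg/ml BSA, 0.01% Tween-20.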

[18] = target: Cytochrome P450 3A4 (Homo sapiens) (UniProt P08684); assay: qHTS Assay for Activators of Cytochrome P450 3A4 (AID 885); details: recombinant CYP3A4, Luciferin-PPXE luminescence, 60 min; series mostly up to 57.1 µM; also: nearly all actives have a fitted effect of over 65% in size
Sequence of Cytochrome P450 3A4 (Homo sapiens) (P08684 whole entry, looked up): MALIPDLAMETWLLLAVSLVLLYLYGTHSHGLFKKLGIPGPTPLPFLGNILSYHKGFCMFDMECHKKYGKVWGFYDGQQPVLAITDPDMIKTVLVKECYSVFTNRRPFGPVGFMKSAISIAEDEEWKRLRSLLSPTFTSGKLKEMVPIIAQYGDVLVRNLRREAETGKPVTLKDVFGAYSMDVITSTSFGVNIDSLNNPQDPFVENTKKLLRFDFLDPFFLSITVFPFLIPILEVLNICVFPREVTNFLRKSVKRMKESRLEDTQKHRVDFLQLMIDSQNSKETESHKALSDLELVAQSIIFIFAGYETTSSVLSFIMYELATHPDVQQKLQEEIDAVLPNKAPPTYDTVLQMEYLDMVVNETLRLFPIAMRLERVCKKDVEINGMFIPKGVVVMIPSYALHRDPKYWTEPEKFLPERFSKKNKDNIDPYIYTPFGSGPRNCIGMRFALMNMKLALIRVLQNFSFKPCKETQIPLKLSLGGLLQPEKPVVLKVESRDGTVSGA
In short: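 CYP3A4 activity: Luciferin-PPXE O-dealkylation, 25uM substrate, 200mM KPO4, RT throughout. Read-out is luciferase luminescence; higher values reflect activation.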

[19] = target: Cytochrome P450 2D6 (Homo sapiens) (UniProt P10635); assay: qHTS Assay for Inhibitors and Substrates of Cytochrome P450 2D6 (AID 891); details: recombinant CYP2D6, luciferin-ME EGE luminescence; series mostly up to 57.1 µM; also: nearly all actives have a fitted effect of over 60% in size; also: potency is read from the fitted curve at half-maximal effect
In short: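 Luminescent read-out of luciferin formed by 5 nM human CYP2D6 demethylating 30 uM Luciferin-ME EGE (Km level) over 60 min at room temperature after NADPH regeneration addition. Data normalized to full inhibition by 1.43 uM quinidine.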

[20] = target: Cytochrome P450 2C19 (Homo sapiens) (UniProt P33261); assay: qHTS Assay for Inhibitors and Substrates of Cytochrome P450 2C19 (AID 899); details: recombinant CYP2C19, luciferin-H EGE luminescence; series mostly up to 57.1 µM; also: potency is read from the fitted curve at half-maximal effect; nearly all actives have a fitted effect of over 60% in size
In short: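 Luminescent read-out of luciferin formed from Luciferin-H EGE (10uM, equal to KM). Enzyme 5nM in 50mM KPO4; compound added, 10 min at 37C, then NADPH regenerating system for 60 min at 37C. Full inhibition defined by 57uM ketoconazole.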

[21] = measured here: cell count channel max response
[22] = measured here: lipid channel max response

N[C@]1(C(=O)O)CCc2cc(C(=O)O)ccc21
14.2%: max response [12, 21]
23.6%: max response [12, 22]
inactive: activity change, negative = inhibition ([1]; at 38 µM (top of the series)) 2.45% | activity change, negative = inhibition [2] 3.1% | activity, negative = inhibition ([3]; at 38 µM (top of the series)) -13% | Potency [4] > 46 µM | Potency [5] > 46 µM | Potency [6] | Potency [7] | outcome [8] | Potency [9] | outcome [10] | outcome [11] | activity change, negative = inhibition ([12]; at 57.5 µM (top of the series)) 5.84% | Potency [13] | Potency [14] | Potency [15]

CC(C)SC(=N)N
-3.81%: max response [12, 22]
1.11%: max response [12, 21]
inactive: Potency [16] | Potency [4] > 46 µM | Potency [5] > 46 µM | Potency [6] | Potency [7] | activity change, negative = inhibition ([12]; at 57.5 µM (top of the series)) -0.874% | Potency [17] | Potency [13] | Potency [14] | Potency [15]

C[C@H](C[C@H](N)C(=O)O)C(=O)O
active: Potency [16] 31.6 µM
-13.5%: max response [12, 22]
-13.2%: max response [12, 21]
inactive: Potency [4] > 46 µM | Potency [5] > 46 µM | Potency [6] | Potency [7] | activity change, negative = inhibition ([12]; at 57.5 µM (top of the series)) -1.92% | Potency [17] | Potency [13] | Potency [14] | Potency [15]

N[C@H](C(=O)O)c1nn[nH]n1
inactive: Potency [16] | Potency [4] > 46 µM | Potency [5] > 46 µM | Potency [7] | activity change, negative = inhibition ([12]; at 57.5 µM (top of the series)) 1.12% | Potency [17] | Potency [13] | Potency [14] | Potency [15]
-0.771%: max response [12, 22]
-0.925%: max response [12, 21]

CC[N+](C)(CC)CCC[n+]1c(-c2ccccc2)c2cc(N)ccc2c2ccc(N)cc21
-4.14%: max response [12, 21]
-3.68%: max response [12, 22]
active: Potency [16] 12.6 µM | Potency [19] 6.31 µM | Potency [20] 1.58 µM
inactive: activity change, negative = inhibition ([1]; at 17.2 µM (top of the series)) 5.27% | activity, negative = inhibition ([3]; at 17.2 µM (top of the series)) -13.1% | Potency [4] > 20.6 µM | Potency [5] > 20.6 µM | Potency [6] | Potency [7] | Potency [18] | activity change, negative = inhibition ([12]; at 25.7 µM (top of the series)) 0.117% | Potency [14] | Potency [15]

CCN(Cc1ccncc1)C(=O)[C@@H](CO)c1ccccc1
inactive: activity change, negative = inhibition ([1]; at 17.2 µM (top of the series)) 5.81% | activity, negative = inhibition ([3]; at 17.2 µM (top of the series)) -6.07% | activity, negative = inhibition ([3]; at 38 µM (top of the series)) -7.02% | Potency [6] | Potency [7] | outcome [8] | Potency [18] | Potency [19] | Potency [9] | outcome [10] | outcome [11] | activity change, negative = inhibition ([12]; at 25.7 µM (top of the series)) -4.57% | Potency [13] | Potency [14] | Potency [15]
-15.1%: max response [12, 22]
-10.2%: max response [12, 21]
active: Potency [16] 15.8 µM and 10 µM
